In publication PMC5540273 (PLoS ONE, 2017):

Test system: CHEK2
Conditions: concentration: 1 μM, replicates: in singlicate; n = 1
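Note: KINOMEscan kinase panel screen.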

SMILES	%Inh [%]
COc1ccc(C)c(Nc2ccnc(Nc3ccc(-c4cnc[nH]4)cc3)n2)c1.Cl [GW784041]	0
CCNC(=O)/C=C/c1n[nH]c2cc(Sc3ccccc3C(=O)NC)ccc12	0
Cl.N#CCc1ccc(Nc2nccc(Nc3ccc(Oc4ccccc4)cc3)n2)cc1 [GW639905]	0
CC(=O)Nc1cn2nc(Oc3cccc(NC(=O)c4cccc(C(F)(F)F)c4)c3)ccc2n1	0
CCNc1nccc(-c2c(-c3ccc(F)cc3)ncn2C2CCN(C)CC2)n1	0
COC(=O)Nc1nc2cc(Oc3ccc(NC(=O)Nc4cccc(SC)c4)cc3)ccc2[nH]1.Cl [GW697999]	28
Fc1cc(Cl)ccc1Nc1ccnc2cc(-c3ccc(CN4CCOCC4)o3)ccc12 [GW560109]	46
NCCC(NC(=O)c1cc(Br)c(-c2ccnc3[nH]ccc23)s1)c1ccccc1.O=C(O)C(F)(F)F.O=C(O)C(F)(F)F (stereo not drawn) [GSK1307810]	41
Cc1ccc(O)cc1Nc1ccnc2cc(-c3ccc(CN4CCCCC4)o3)ccc12 [GW557777]	0
CCn1cnc2c(NCc3ccccc3)ncnc21 [SKF-96418]	0
CN(c1ccc(F)c(NC(=O)c2cccc(OC(C)(C)C#N)c2Cl)c1)c1ccc2nc(NC(=O)C3CC3)sc2n1	13
Cn1cc(-c2ccc3c(c2)CCN3C(=O)Cc2cc(F)cc(F)c2F)c2c(N)ncnc21 [GSK2634140]	0
CN(C)c1ncnc2nc[nH]c12 [SKF-31736]	0
O=C(O)C(F)(F)F.O=c1[nH]ccc2nc(N[C@@H]3CCNC3)nc(Nc3ccc4c(c3)S(=O)(=O)CC4)c12 [GSK2181306]	82
Cn1cc(-c2cnc(N)c3c(-c4ccc5c(c4)CCN5C(=O)Cc4ccccc4)csc23)cn1 [GSK2593074]	0
Cc1ccc(NC(=O)c2ccc(Cl)c(Cl)c2)cc1-c1ccc(C(=O)Nc2ccncc2)cc1 [GSK1398460]	0

Test system: CIT
Conditions: concentration: 1 μM, replicates: in singlicate; n = 1

SMILES	%Inh [%]
N#CC1(c2cccc(C(=O)Nc3cccc(Oc4ccc5nc(NC(=O)C6CC6)sc5n4)c3)c2)CC1	94.2
Cc1ccc(C)c(NC(=O)Nc2ccc(C)c(-c3ccc(C(=O)Nc4ccncc4)cc3)c2)c1 [GSK1398473]	96.1
O=C(Nc1n[nH]c2nc(-c3ccccc3O)ccc12)C1CC1 [SB-711880]	0
CCn1c(-c2nonc2N)nc2c(-c3ccccc3)ncc(OCCCN)c21.O=C(O)C(F)(F)F.O=C(O)C(F)(F)F [GSK260205]	98.9
Cl.Cl.NC(CNC(=O)c1cc(Br)c(-c2ccnc3[nH]ccc23)s1)c1ccccc1 (stereo not drawn) [GSK1322949]	98.1
CCOc1nccc(-c2c(-c3ccc(F)cc3)ncn2C2CCNCC2)n1 [SB-249175]	10
COc1cccc2c(-c3ccncc3)c(-c3ccc(F)cc3)nn12 [GW468513]	98
CC(C)c1nc(-c2cccc(NS(=O)(=O)c3c(F)cccc3F)c2)c(-c2ccnc(Nc3ccc(N4CCOCC4)nc3)n2)s1.Cl [GSK1723980]	97.5
O=C(Nc1n[nH]c2cc(-c3cccs3)ccc12)C1CC1 [SB-731284]	24
Cc1ccc(NC(=O)c2cccc(N3CCCCC3)c2)cc1-c1ccc(C(=O)NCC2CC2)cc1 [GSK1917008]	86
Cl.O=C(Nc1ccc(Oc2ccc3[nH]c(NC(=O)c4ccco4)nc3c2)cc1)Nc1cc(C(F)(F)F)ccc1F [GW683134]	96.7
Cn1cc(-c2ccc3c(c2)CCN3C(=O)Cc2cc(F)cc(C(F)(F)F)c2)c2c(N)ncnc21 [GSK2635225]	28
COc1cc(Nc2nccc(N3CCC(NS(=O)(=O)c4ccc(NC(C)=O)cc4)CC3)n2)cc(OC)c1OC [GSK1379825]	17
O=C1NC(=O)C(c2ccccc2Cl)=C1Nc1cccc(Cl)c1 [SB-342409]	7
Cc1cc(-c2ccnc(Nc3cccc(C#N)c3)n2)cc(C)c1O [GSK1440913]	94
CC(C)NCC(Cc1ccccc1)NC(=O)c1cc(Br)c(-c2ccnc3[nH]ccc23)s1.Cl.Cl (stereo not drawn) [GSK1383281]	53
Nc1ncc(-c2ccc3nccc(-c4ccncc4)c3c2)cc1S(=O)(=O)N1CCCCC1 [GSK1693850]	31
